# Results from PubChem BioAssay (NCI).
# The panel holds about 79,000 compounds, 15% with a hit somewhere; the sample as a whole holds those more often. Unmarked numbers belong to inactive results. Active and inactive are the calls of the source. Cut-off read from the data, not from the text of the source: active = growth inhibition above about 70%; inactive = the rest.
# Experiments:
# [1] = NCI Yeast Anticancer Drug Screen. Data for the rad50 strain (AID 155);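 note: 0% = growth of vehicle-only cultures of the same strain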; details: S. cerevisiae rad50 strain growth inhibition, hits give high values
# How it was run: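 Genetically altered yeast (DNA repair pathway); compound treatment; growth inhibition vs vehicle ctrl.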
# [2] = NCI Yeast Anticancer Drug Screen. Data for the mec2-1 strain (AID 157); details: S. cerevisiae mec2-1 strain, hits give high values
# How it was run: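 Compounds were applied to mec2-1 yeast cells. Their growth was then compared with that of vehicle-treated cultures to give growth inhibition.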
# [3] = NCI Yeast Anticancer Drug Screen. Data for the sgs1 mgt1 strain (AID 161);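 note: 0% = growth of cultures given vehicle only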; details: S. cerevisiae sgs1 mgt1 strain, hits give high values
# How it was run: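 Growth of a repair-deficient yeast mutant was monitored after compound treatment and expressed as inhibition relative to vehicle-treated cultures.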
# [4] = NCI Yeast Anticancer Drug Screen. Data for the cln2 rad14 strain (AID 165);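 note: 0% = growth equal to vehicle treated cultures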; details: S. cerevisiae cln2 rad14 strain, hits give high values
# How it was run: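 Strain: cln2 rad14 yeast, altered in cell cycle control and DNA damage repair. Read-out: growth inhibition vs vehicle.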
# [5] = NCI Yeast Anticancer Drug Screen. Data for the bub3 strain (AID 167); details: S. cerevisiae bub3 mutant strain, hits give high values
# How it was run: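 Yeast carrying a defined mutation is treated with each compound, and growth is compared with that of vehicle-exposed cells to give inhibition.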
# [6] = NCI Yeast Anticancer Drug Screen. Data for the mlh1 rad18 strain (AID 175); details: S. cerevisiae mlh1 rad18 strain growth inhibition, hits give high values
# How it was run: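 A repair-deficient yeast strain is exposed to test compound, and growth is scored relative to vehicle-treated controls.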
# [7] = at 5.0 µM (retest, dose inferred, filed as 0.5)
# [8] = at 50.0 µM (retest, dose inferred, filed as 5.0)
SMILES,"growth inhibition [1, 7]","growth inhibition [1, 8]",growth inhibition ([1]; at 50.0 µM),"growth inhibition [2, 7]","growth inhibition [2, 8]",growth inhibition ([2]; at 50.0 µM),"growth inhibition [3, 7]","growth inhibition [3, 8]",growth inhibition ([3]; at 50.0 µM),"growth inhibition [4, 7]","growth inhibition [4, 8]",growth inhibition ([4]; at 50.0 µM),"growth inhibition [5, 7]","growth inhibition [5, 8]",growth inhibition ([5]; at 50.0 µM),"growth inhibition [6, 7]","growth inhibition [6, 8]",growth inhibition ([6]; at 50.0 µM)
N#CCC1CC(=O)c2[nH]c3ccccc3c2C1 (configuration not stated),-157%,-137%,8.85%,-49%,-54%,7.7%,-64%,-63%,10%,-54%,-74%,28%,-62%,-70%,-15.9%,-123%,-121%,10.4%
OCc1cccc2c1Oc1ccccc1S2,2%,55%,52.4%,4%,63%,-25.4%,1%,66%,-10.3%,-5%,17%,-59.5%,11%,73% (active),-37.5%,4%,71% (active),2.9%
CCS(=O)(=O)/C=C/c1ccc2ccccc2n1,-143%,47%,47.3%,-43%,6%,28.9%,-55%,23%,35.2%,-41%,-14%,3.55%,-67%,16%,18.4%,-134%,39%,63.4%
CCC(c1ccc(O)cc1)C(CC)c1ccc(O)c(O)c1 (configuration not stated),16%,98% (active),99.6% (active),12%,99% (active),99.5% (active),13%,99% (active),99.5% (active),-2%,99% (active),99.4% (active),10%,98% (active),99.5% (active),12%,97% (active),99.5% (active)
CC(C)OC(=O)c1cc([N+](=O)[O-])cc([N+](=O)[O-])c1Sc1ncnc2nc[nH]c12,49%,54%,14.2%,11%,49%,15.5%,44%,83% (active),20.9%,44%,57%,65.8%,45%,79% (active),24.7%,35%,42%,66.8%
COC(=O)c1cc(OC)c(OC)c(OC)c1,4%,72% (active),4.25%,1%,18%,-0.5%,2%,29%,-13.1%,2%,60%,-23.3%,2%,70% (active),36.9%,-1%,48%,0.25%
N=C(N)SC1c2ccccc2-c2cc([N+](=O)[O-])ccc21 (configuration not stated),29%,98% (active),97.7% (active),13%,98% (active),98.1% (active),22%,98% (active),98.6% (active),14%,98% (active),97.8% (active),11%,99% (active),98% (active),17%,99% (active),98.5% (active)
C/C=C1\SC(=S)NC1=O,25%,99% (active),98.8% (active),11%,99% (active),98.8% (active),22%,98% (active),99.2% (active),6%,98% (active),95.9% (active),9%,98% (active),98% (active),36%,99% (active),99.3% (active)
C/C(=N\NC(=S)N(C)C1CCCCC1)c1ccc2ccccc2n1,18%,88% (active),83.2% (active),28%,97% (active),80.2% (active),28%,93% (active),81.8% (active),33%,88% (active),84% (active),33%,96% (active),76.9% (active),19%,97% (active),89.2% (active)
O=C(c1ccccc1)c1ccccc1S(=O)(=O)Nc1ccccc1,-5%,79% (active),62.9%,-2%,69%,27.8%,-3%,77% (active),30.2%,-8%,86% (active),62.1%,4%,91% (active),64.2%,-2%,87% (active),72.8% (active)
CCCCCCCCCCCCCCSC(=NC)NC,99% (active),99% (active),99.5% (active),99% (active),99% (active),99.8% (active),100% (active),99% (active),99.5% (active),99% (active),99% (active),98.9% (active),99% (active),99% (active),99.5% (active),98% (active),99% (active),99.4% (active)
Nc1ccc2c(c1)[nH]c(=O)c1cccc(Cl)c12,-32%,89% (active),96.1% (active),-34%,88% (active),55.3%,-39%,80% (active),61.2%,-31%,94% (active),63.9%,-52%,90% (active),32.5%,-40%,95% (active),93.1% (active)
Cc1c2ccncc2cc2c3ccccc3n(C)c12,-23%,97% (active),99% (active),-58%,97% (active),98.7% (active),-45%,97% (active),98.7% (active),-50%,98% (active),98.2% (active),-63%,98% (active),98.8% (active),-95%,97% (active),99.2% (active)
Fc1ccc(CN2COc3c(cc(Cl)c4cccnc34)C2)cc1,9%,97% (active),99.2% (active),1%,97% (active),99.6% (active),2%,99% (active),99.6% (active),-8%,98% (active),99.3% (active),-5%,99% (active),99.5% (active),11%,99% (active),99.5% (active)
COc1ccc(/C=c2\sc3nnc(CCC(=O)Nc4cccc(C(F)(F)F)c4)n3c2=O)cc1,-2%,28%,29.9%,0%,43%,53.4%,-2%,51%,44.9%,1%,21%,22.1%,0%,38%,29.6%,-3%,47%,76.8% (active)
CC1(COc2ccccc2OCC2(C)CO2)CO1 (configuration not stated),5%,4%,12.2%,2%,1%,1.15%,0%,10%,7.75%,2%,4%,70.7% (active),-2%,-3%,5.6%,7%,36%,5.35%
COCCCNC(=S)N/N=C/c1cc(Cl)cc(Cl)c1O,21%,75% (active),92.5% (active),15%,81% (active),89.3% (active),27%,94% (active),93.6% (active),10%,77% (active),48.7%,4%,83% (active),80.7% (active),13%,93% (active),85.2% (active)
CCOP(=O)(CCCOc1cc(Cl)c(Cl)cc1Cl)OCC,1%,99% (active),98.7% (active),2%,99% (active),98.9% (active),14%,100% (active),99% (active),7%,99% (active),93.7% (active),6%,99% (active),94.2% (active),2%,99% (active),98.6% (active)
COc1ccc(NC(=O)CCC(=O)CC(=O)c2ccncc2)cc1,-9%,3%,3.5%,4%,-2%,-8.65%,2%,-9%,-6.25%,-5%,2%,41.2%,-2%,1%,3.25%,-1%,-5%,-14.6%
